Measured values as given in a collection of fitness landscapes (doi:10.1016/j.celrep.2020.107928).
Whole data set: some 81,000 sequences, median “one-hybrid fitness for binding NBS DNA” near -0.1, cut for the highest 2% near 0.36. The sample holds the highest values, similar sequences and a random draw of the others, so the mix is not that of the screen.

B1: Caulobacter ParB omega fusion; a variant is named by its letters at X, in order, B8GW30 (parent)
chain: MESVVVGEPGMSEGRRGLGRGLSALLGEVDAAPAQAPGEQLGGSREAPIEILQRNPDQPRRTFREEDLEDLSNSIREKGVLQPILVRPSPDTAGEYQIVAGERAWRAAQRAGLKTVPIMVRELDDLAVLEIGIIENVQRADLNVLEEALSYKVLMEKFERTQENIAQTIGKSXSHVANXMRLLXLPDEVQSYLVSGELTAXHARAIAAAADPVALAKQIIEGGLSVRETEALARKAPNLSAGKSKGGRPPRVKDTDTQALESDLSSVLGLDVSIDHRGSTGTLTITYATLEQLDDLCNRLTRGI

Variants of: B1
Assay: one-hybrid fitness for binding NBS DNA (the Noc-binding site; scaled: cognate 1, non-cognate 0); higher = stronger binding
Settings: with NBS DNA site
Procedure, shortened: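 Fitness is the rescaled log change in variant-to-wild-type read ratio, measured by Illumina sequencing of plasmids before and after bacterial one-hybrid selection. The scale puts cognate at 1 and non-cognate at 0. Selection of Caulobacter ParB libraries, four specificity codons randomised, took place in E. coli USO with a HIS3 reporter, site 19 bp from the promoter, over 48 hours at 37°C on M9-minus-histidine with 0.1 mM IPTG and 5 mM 3-AT.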

Row | Variant | one-hybrid fitness for binding NBS DNA
1 | YQVF | ≤ 0.2
2 | LPAV | ≤ 0.2
3 | QGMS | ≤ 0.2
4 | PQVE | ≤ 0.2
5 | PMPS | ≤ 0.2
6 | FPGC | ≤ 0.2
7 | QINT | 0.462
8 | QLNN | ≤ 0.2
9 | QCNT | 0.569
10 | QSND | ≤ 0.2
11 | QLDT | 0.249
12 | QSDT | 0.32
13 | QINH | ≤ 0.2
14 | QFNT | ≤ 0.2
15 | QPNT | ≤ 0.2
16 | QIDT | ≤ 0.2
17 | QLNT | 0.45
18 | QSNT | 0.476
19 | MQSN | ≤ 0.2
20 | EVQG | ≤ 0.2
21 | AVQR | ≤ 0.2
22 | DELG | ≤ 0.2
23 | YHGF | ≤ 0.2
24 | ENKN | ≤ 0.2
25 | PKSC | ≤ 0.2

Row | Variant | one-hybrid fitness for binding NBS DNA
26 | EETG | ≤ 0.2
27 | PKIC | ≤ 0.2
28 | QHNT | 0.49
29 | QCDT | 0.369
30 | QADT | 0.287
31 | QHDT | 0.344
32 | QHNH | 0.297
33 | QFDT | ≤ 0.2
34 | QAND | ≤ 0.2
35 | QANT | 0.462
36 | QPDT | ≤ 0.2
37 | SMIR | ≤ 0.2
38 | HYMR | ≤ 0.2
39 | SMAM | ≤ 0.2
40 | VWNK | ≤ 0.2
41 | TTMW | ≤ 0.2
42 | QTYD | ≤ 0.2
43 | QSRD | 0.219
44 | QTRD | 0.379
45 | QTRP | 0.401
46 | QPRD | ≤ 0.2
47 | QTRN | 0.543
48 | QTDD | ≤ 0.2
49 | QCRD | 0.384
50 | QTDN | ≤ 0.2

Row | Variant | one-hybrid fitness for binding NBS DNA
51 | QTYP | ≤ 0.2
52 | QTYN | ≤ 0.2
53 | AYPY | ≤ 0.2
54 | GIDC | ≤ 0.2
55 | TRKM | 0.216
56 | LSKY | ≤ 0.2
57 | CYIS | ≤ 0.2
58 | NMYI | ≤ 0.2
59 | PGKG | ≤ 0.2
60 | REGE | ≤ 0.2
61 | SGQC | ≤ 0.2
62 | TFKE | ≤ 0.2
63 | GTES | ≤ 0.2
64 | WLDV | ≤ 0.2
65 | QYEV | ≤ 0.2
66 | CNVT | ≤ 0.2
67 | ADWS | ≤ 0.2
68 | MSTF | ≤ 0.2
69 | QTRH | 0.695
70 | QTYH | 0.271
71 | VRKE | ≤ 0.2
72 | VRNT | 0.374
73 | VCRT | ≤ 0.2
74 | VRYT | 0.225
75 | VRVT | ≤ 0.2

Row | Variant | one-hybrid fitness for binding NBS DNA
76 | VCKT | ≤ 0.2
77 | VRRT | 0.432
78 | VCNT | ≤ 0.2
79 | VRKT | 0.393
80 | VRDT | ≤ 0.2
81 | FQNR | ≤ 0.2
82 | ARIY | ≤ 0.2
83 | LLCL | ≤ 0.2
84 | RIHF | ≤ 0.2
85 | RIHT | 0.532
86 | RTHT | 0.57
87 | RGHT | ≤ 0.2
88 | RIHY | ≤ 0.2
89 | RNHT | ≤ 0.2
90 | RTHP | ≤ 0.2
91 | RHHK | ≤ 0.2
92 | RHHT | 0.419
93 | RSHT | 0.402
94 | RTHN | ≤ 0.2
95 | TCRD | ≤ 0.2
96 | THRD | ≤ 0.2
97 | YERR | ≤ 0.2
98 | FARS | ≤ 0.2
99 | YKWR | ≤ 0.2
100 | GHSC | ≤ 0.2

Row | Variant | one-hybrid fitness for binding NBS DNA
101 | LSHC | ≤ 0.2
102 | RFHT | 0.263
103 | RMHP | ≤ 0.2
104 | RPHT | ≤ 0.2
105 | RAHQ | ≤ 0.2
106 | RMHT | 0.448
107 | RMHH | ≤ 0.2
108 | RAHT | 0.427
109 | RAHK | ≤ 0.2
110 | RCHT | 0.538
111 | AGWC | ≤ 0.2
112 | CVAV | ≤ 0.2
113 | ANSI | ≤ 0.2
114 | SVIN | ≤ 0.2
115 | CNSM | ≤ 0.2
116 | QFDR | ≤ 0.2
117 | QFRR | 0.441
118 | QFFR | 0.439
119 | QFKH | ≤ 0.2
120 | QFVR | ≤ 0.2
121 | QFFG | 0.554
122 | QFYR | ≤ 0.2
123 | QFAR | ≤ 0.2
124 | QFYG | ≤ 0.2
125 | QFKR | 0.595

Row | Variant | one-hybrid fitness for binding NBS DNA
126 | QFAG | ≤ 0.2
127 | QFFS | ≤ 0.2
128 | KDMM | ≤ 0.2
129 | CVAL | ≤ 0.2
130 | PSKH | ≤ 0.2
131 | NIHC | ≤ 0.2
132 | ILDT | ≤ 0.2
133 | GHDG | ≤ 0.2
134 | QTVH | 0.247
135 | QTKD | 0.398
136 | QTKH | 0.744
137 | DTKS | ≤ 0.2
138 | NTKS | ≤ 0.2
139 | QTVD | ≤ 0.2
140 | NTKH | ≤ 0.2
141 | QTKS | 0.783
142 | QPKD | ≤ 0.2
143 | QTVS | 0.406
144 | LKPK | ≤ 0.2
145 | HFKG | ≤ 0.2
146 | MFQS | ≤ 0.2
147 | CVRD | ≤ 0.2
148 | CFTS | ≤ 0.2
149 | THAL | ≤ 0.2
150 | VGWS | ≤ 0.2

Row | Variant | one-hybrid fitness for binding NBS DNA
151 | YYSE | ≤ 0.2
152 | CALW | ≤ 0.2
153 | QTVN | ≤ 0.2
154 | QTKP | 0.41
155 | QTVP | ≤ 0.2
156 | QTKN | 0.56
157 | QCKP | 0.332
158 | MGCR | ≤ 0.2
159 | YYNE | ≤ 0.2
160 | KRKG | 0.234
161 | SVHI | ≤ 0.2
162 | PNPM | ≤ 0.2
163 | QAHH | ≤ 0.2
164 | QHHH | 0.214
165 | QLHS | 0.373
166 | QAHS | 0.398
167 | QHHS | 0.386
168 | QHHD | ≤ 0.2
169 | QLHD | ≤ 0.2
170 | QLHN | ≤ 0.2
171 | QMHS | 0.451
172 | QMHH | 0.221
173 | QAHN | ≤ 0.2
174 | QMHD | ≤ 0.2
175 | HRHV | ≤ 0.2

Row | Variant | one-hybrid fitness for binding NBS DNA
176 | IEST | ≤ 0.2
177 | VWYL | ≤ 0.2
178 | EEFL | ≤ 0.2
179 | ILLI | ≤ 0.2
180 | QSHN | ≤ 0.2
181 | QCHS | 0.502
182 | QPHS | ≤ 0.2
183 | QIHS | 0.281
184 | QSHS | 0.381
185 | QSHH | ≤ 0.2
186 | CANC | ≤ 0.2
187 | RDTV | ≤ 0.2
188 | RRTD | ≤ 0.2
189 | RRTS | 0.661
190 | RRTH | 0.509
191 | RRTN | 0.339
192 | RCTH | 0.237
193 | RSTY | ≤ 0.2
194 | RCTY | ≤ 0.2
195 | RRTP | ≤ 0.2
196 | RRTY | 0.378
